AMA1 RON2 block – disrupts binding of P. falciparum AMA1 to RON2; AlphaScreen AMA1-biotinylated RON2 peptide binding; Potency, µM (series often up to 58.2 µM), actives largely listed as inhibitors; actives 0.2% (n = 360,000); AID 720542; also: nearly all actives have a fitted effect of over 45% in size
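AMA1 (3D7) with his tag at 25 nM final met compounds first, then biotinylated RON2 peptide at 25 nM; detection used donor plus acceptor beads, 10 µg/mL apiece, read by AlphaScreen after 30 min at room temperature.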
Sm TGR inh – S. mansoni TGR enzyme inhibition. Q962Y6. purified TGR, DTNB reduction, TNB absorbance 405 nm. Potency, µM (highest dose often 114 µM), actives largely listed as inhibitors. actives 3% (n = 360,000). AID 485364; also: nearly all actives have a fitted effect of over 60% in size
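TGR 20 nM + NADPH 100 uM (dispensed conc.), cpd preinc 15 min RT; start with NADPH (500 uM addition) then DTNB (15 mM addition). Kinetic TNB absorbance, 405 nm filter. Four-parameter Hill fit across titration.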
Pf growth 96h – P. falciparum growth inhibition at 96 hours; actives 6.9% (n = 320,000); Potency, µM (top dose mostly 28.7 µM), hits mostly inhibitors; AID 504834; P. falciparum luciferase reporter growth, 96 h
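Compounds incubated with erythrocytes infected by luciferase-expressing P. falciparum (2% hematocrit, 0.05% parasitemia final) for 96 hours, 37 C in 5% CO2. Growth inhibition scored as decreased luciferase luminescence.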
NS1 function inh – inhibitors of influenza NS1 protein function | AID 2326 | actives 0.4% (n = 270,000) | Potency, µM (series often up to 46.1 µM); calls by dose curve; also: actives are rising curves; nearly all actives have a fitted effect of over 50% in size
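Growth recovery, yeast-based: influenza A NS1 expressed in S. cerevisiae causes slow growth, and suppressors are detected by OD600. The parent strain without NS1 is used as positive control.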
Pf growth 48h – P. falciparum growth inhibition at 48 hours (one generation). P. falciparum luciferase growth in erythrocytes, 48 h. AID 504832. actives 5.9% (n = 310,000). Potency, µM (highest dose often 28.7 µM), most hits filed as inhibitors
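In quantitative HTS format, infected erythrocytes bearing luciferase-reporter parasites were treated for a single generation at 37 C. Luminescence after adding detection reagent served as the growth measure.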
A number is an active result; – = inactive; ? = inconclusive; · = no result given; ! = not confirmed by another sample; [ ] = remark or other dose. A selection: hits, their analogues and other compounds. The true share with any hit is near 11%. Unless noted, calls follow the shape of the dose curve; as a rule, active = well fitted curve in the direction sought with a large enough effect; inconclusive = small, poorly fitted or top-dose-only effect, or another doubt; inactive = no such curve, though single readings can be large; an effect the other way counts as inactive or inconclusive.

SMILES	AMA1 RON2 block	Sm TGR inh	Pf growth 96h	NS1 function inh	Pf growth 48h
O=C(Nc1cccc(Cl)c1)N1Cc2ccccc2Oc2ncccc21	·	–	·	·	·
Cc1nn(C(=O)c2ccccc2)c(C)c1S(=O)(=O)N1CCCCCC1	·	–	·	·	·
CCCc1cc(=O)oc2cc(C)cc(OCC(=O)Nc3ccc(CN4CCOCC4)cc3)c12	–	–	8.3µM	–	?
Nc1c(C(O)(C(F)(F)F)C(F)(F)F)ccc2ccccc12	–	39.8µM	·	–	?
Cc1ccc(S(=O)(=O)N2CCOCC2)cc1C(=O)OCC(=O)N(Cc1ccccc1)C(C)C	–	–	?	·	15µM
Cc1cc(OCC(=O)N2CCC(C(=O)O)CC2)c2c(C)cc(=O)oc2c1	–	–	–	–	–
S=c1nc[nH]c2nc[nH]c12	–	15.8µM!	?	–	?
Cc1csc(NC(=O)CSc2ccc(-c3ccccn3)nn2)n1	32µM	–	?	·	–
CCOc1ccc(Cl)cc1S(=O)(=O)N1CCN(c2ccc(F)cc2)CC1	–	–	·	–	12µM
Cc1cc2oc(C(=O)Nc3cccc(-c4nc5ccccc5o4)c3)c(C)c2cc1C	·	–	·	·	·
C/C(=N\NC(=O)C(C)Oc1ccc([N+](=O)[O-])cc1)c1ccccn1 (stereo not given)	–	–	2.1µM	–	?
Cc1cc(Cl)nc(-c2ccccc2)n1	–	–	–	–	–
COC(=O)C1C(=O)C2=C(CC1C)NC(=O)CC2c1ccc(F)cc1 (stereo not given)	–	–	–	·	14.7µM
CCSc1nnc(-c2ccccc2NC(=O)CC)c(=O)[nH]1	–	–	4.65µM	–	–
Cc1cccc(N(Cc2ccccc2)C(=O)c2cccc(S(=O)(=O)N3CC(C)OC(C)C3)c2)c1 (stereo not given)	–	–	?	·	13µM
N#Cc1ccc(-c2cn(-c3ccccc3)c3[n+]2CCCS3)cc1	–	–	?	–	?
O=C(NCCc1ccccc1)C(c1cccs1)N(C(=O)CCl)c1ccc(Cl)cc1 (stereo not given)	–	1.1µM	?	–	?
COC1=C(N)C(=O)c2nc(-c3nc(C(=O)O)c(C)c(-c4ccc(OC)c(OC)c4O)c3N)ccc2C1=O	–	–	0.019µM	–	0.052µM
Cc1onc(-c2c(Cl)cccc2Cl)c1C(=O)ONC(=O)c1cc(C(F)(F)F)cc(C(F)(F)F)c1	–	–	–	–	–
O=C(N/N=C/c1cc(Br)ccc1OC(=O)c1ccc(Br)cc1)c1ccncc1	–	–	–	–	1.7µM
O=C(c1cccs1)c1coc2ccc(O)c(CN(CCO)CCO)c12	–	–	2.08µM	–	·
COc1cc(OC)cc(C(=O)N[C@H](C(=O)Nc2nc(-c3ccc(F)c(F)c3)cs2)C(C)C)c1	–	–	–[5.75 µM]	·	13µM
COc1cccc(NC(=O)c2oc3ccccc3c2NC(=O)Cc2cccc(C)c2)c1	·	–	·	·	·
Cc1ccccc1NC(=S)NC(C)CCc1ccccc1 (stereo not given)	–	–	13µM	–	?
CCCN1C(=O)C(O)(c2c(C)[nH]c3ccccc23)c2ccccc21 (stereo not given)	–	44.7µM	–	–	–
SMILES	AMA1 RON2 block	Sm TGR inh	Pf growth 96h	NS1 function inh	Pf growth 48h
CN(C)c1cccc(NC2=CC(=[N+]3CCOCC3)CC(C)(C)C2)c1	–	–	?	–	·
CCN(CC)c1ccc(C=C2C(=O)N(C)C(=S)N(C)C2=O)o1	–	45µM	–	–	–
CN=C1NN=C(c2cc(C)n(-c3c(C)n(C)n(-c4ccccc4)c3=O)c2C)CS1	–	–	?	–	?
Cc1ccc(S(=O)(=O)N2CCN(C(=O)Cc3ccc(S(=O)(=O)N4CCOCC4)s3)CC2)cc1	–	–	12µM	–	?
COc1ccccc1C(=O)NCC(=O)n1nc(C)cc1C	–	–	13µM	–	–
Nc1c(N(CCO)C(=O)C2CCCC2)c(=O)[nH]c(=O)n1Cc1ccccc1	–	·	·	·	·
N#C/C(=C/c1ccc(N2CCOCC2)o1)c1ccc(Br)cc1	–	2µM	5.22µM	–	–
COc1cc(-c2c(C(C)=O)c(C)nc3c2C(=O)c2ccccc2-3)cc(OC)c1OC	–	–	–	–	–
COc1ccc(-n2c(-c3ccccc3F)nc3c(cnn3-c3ccc(C)cc3)c2=O)cc1	·	–	·	·	·
CCCCCCN(C(=O)CCCN1C(=O)NC(c2ccc([N+](=O)[O-])cc2)C(C(=O)OCc2ccccc2)=C1C)C(C)C(=O)NCCCC (stereo not given)	–	·	·	·	·
COc1ccc(N2CCN(C(=O)CCCSc3nc4ccccc4[nH]3)CC2)cc1	–	–	9.3µM	–	·
COC(COC(N)=O)C1=C(N2CC2)C(=O)C(C)=C(N2CC2)C1=O (stereo not given)	–	·	·	·	·
O=[N+]([O-])c1cccc(/C([O-])=C(/C(=S)Nc2cccc3ccccc23)[n+]2ccccc2)c1	–	–	?	?	9.28µM
O=C(O)c1ccc(Cl)cc1Nc1nc2cc(Cl)ccc2o1	–	–	?	–	–
CCCN(CCC)S(=O)(=O)c1ccc(C(=O)Nc2nnc(COC)o2)cc1	–	–	–	·	15µM
CCc1nnc(NS(=O)(=O)c2ccc(NC(=S)NC(=O)/C=C/c3ccc(F)cc3)cc2)s1	–	?	10µM	–	–
O=[N+]([O-])c1ccc(C[n+]2cc(-c3ccccc3)n3c2CCCCC3)cc1	–	–	–	·	5.22µM
Cc1oc(-c2cccc(Cl)c2)nc1CS(=O)(=O)CC(=O)NC1CCCC1	–	44.7µM	?	–	–
CCOc1ccc(-c2cnc3n2CCC3)cc1	–	–	14.7µM	–	·
Nc1ccc(CC2=NCCN2)cc1	–	·	·	·	·
COCCCn1c(=N)c(C(=O)NC2CCCC2)cc2c(=O)n3ccccc3nc21	·	–	·	·	·
O=C(CSc1nc2ccccc2n1Cc1ccc(F)c(Cl)c1)N1CCN(c2ccc(F)cc2)CC1	·	–	·	·	·
CCOC(=O)[C@H]1[C@H]2COc3ccc(OC)cc3[C@H]2N2C(=O)CNC(=O)[C@@]12C	–	–	–	·	–
CCn1c(COc2ccccc2C)nnc1SCC(=O)CC(=O)Nc1ccccc1	–	–	–	?	10µM
CS(=O)(=O)c1cccc(NC(=O)C2CCCN2S(=O)(=O)c2ccc(F)cc2)c1 (stereo not given)	–	–	–	–	–
SMILES	AMA1 RON2 block	Sm TGR inh	Pf growth 96h	NS1 function inh	Pf growth 48h
CC(C)Cn1c(-c2cc([N+](=O)[O-])ccc2Cl)nc2c1c(=O)[nH]c(=O)n2Cc1ccccc1	–	–	2.6µM	–	5.2µM
CCCC(=O)NC(=S)Nc1ccc(Cl)cn1	–	–	–	–	–
COc1ccc(NC(=O)c2ccc3c(SCC(=O)O)c4c(nc3c2)CCCC4)cc1Cl	·	–	?	·	?
Nc1nnc(/C=C/c2cccc([N+](=O)[O-])c2)s1	–	–	–	–	–
CCc1nnc(NC(=O)CSc2nnc(C(C)NC(=O)c3ccccc3F)n2C)s1 (stereo not given)	–	–	–	–	–
COc1ccc(-c2nn(-c3ccccc3)cc2CNC[C@H]2O[C@@H](n3cnc4c(=O)[nH]c(N)nc43)[C@H](O)[C@@H]2O)cc1	–	·	·	·	·
NCc1ccc(S(N)(=O)=O)cc1	–	?	3.61µM!	–	?
CCOc1ccccc1CNC(=O)c1cc2oc3ccccc3c2n1CC	–	–	1.2µM	–	·
